Test results reported in PubChem BioAssay AID1159580 (chemical genetic matrix, 2015).
Screen size: about 5,500 compounds; about 2,000 (36%) were called active. Not shown: some 18% with an inconclusive outcome. Rule as the data show it: active = normalized growth mostly below about 0.91 (no sharp cut-off); inconclusive = no clear call, values can overlap the other calls; inactive = mostly above about 0.92. This is one part of the list.

Experiment: chemical genetic growth profiling, strain panel (AID 1159580);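 also: tested at 20 µM; growth read once vehicle control cultures reached saturation at 30 °C; 1 = growth at the plate median or of vehicle wells; lower values mean less growth of the strain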
Settings: S. cerevisiae deletion strains, growth OD

Measured: normalized growth

CC(C1OC(C)(C)C(O)C1O)[C@@H]1CC[C@]2(C)C3=CCC4C(C)(C)C(=O)CC[C@]4(C)C3CC[C@@]12C (stereo partly drawn)
inactive: locus YAL013W, strain DEP1, active compounds read low 0.979 | locus YAL021C, strain ccr4, active compounds read low 1.02 | locus YAL026C, strain drs2, active compounds read low 0.987 | locus YAL030W, strain snc1, active compounds read low 1 | locus YBL061C, strain skt5, active compounds read low 0.978 | locus YBR009C, strain hhf1, active compounds read low 0.946 | locus YBR021W, strain FUR4, active compounds read low 1.06 | locus YBR023C, strain chs3, active compounds read low 0.985 | locus YBR171W, strain sec66, active compounds read low 0.985 | locus YBR229C, strain ROT2, active compounds read low 1.02 | locus YBR231C, strain swc5, active compounds read low 0.971 | locus YBR279W, strain paf1, active compounds read low 0.995 | locus YCL011C, strain gbp2, active compounds read low 0.981 | locus YCL016C, strain dcc1, active compounds read low 0.989 | locus YCL029C, strain bik1, active compounds read low 1.01 | locus YCL061C, strain MRC1, active compounds read low 0.995 | locus YCL069W, strain vba3, active compounds read low 0.994 | locus YCR088W, strain abp1, active compounds read low 1 | locus YDL005C, strain med2, active compounds read low 0.968 | locus YDL035C, strain GPR1, active compounds read low 0.931 | locus YDL040C, strain nat1, active compounds read low 0.976 | locus YDL074C, strain BRE1, active compounds read low 0.845 | locus YDL101C, strain DUN1, active compounds read low 0.989 | locus YDL134C, strain PPH21, active compounds read low 0.951 | locus YDL192W, strain arf1, active compounds read low 0.983 | locus YDR001C, strain nth1, active compounds read low 0.999 | locus YDR069C, strain doa4, active compounds read low 0.985 | locus YDR101C, strain arx1, active compounds read low 0.973 | locus YDR137W, strain rgp1, active compounds read low 1.02 | locus YDR159W, strain sac3, active compounds read low 0.898 | locus YDR162C, strain NBP2, active compounds read low 0.958 | locus YDR195W, strain ref2 1.05 | locus YDR297W, strain sur2, active compounds read low 0.981 | locus YDR318W, strain mcm21, active compounds read low 1 | locus YDR334W, strain swr1, active compounds read low 0.987 | locus YDR335W, strain msn5, active compounds read low 0.999 | locus YDR388W, active compounds read low 1.03 | locus YDR392W, strain spt3, active compounds read low 0.838 | locus YDR502C, strain sam2, active compounds read low 0.989 | locus YEL003W, strain gim4, active compounds read low 0.937 | locus YEL037C, strain rad23, active compounds read low 0.983 | locus YEL061C, strain CIN8 (second series), active compounds read low 0.99 | locus YER015W, strain faa2, active compounds read low 0.992 | locus YER016W, strain bim1, active compounds read low 0.99 | locus YER110C, active compounds read low 1.03 | locus YER111C, strain swi4, active compounds read low 0.999 | locus YER155C, strain BEM2 (second series), active compounds read low 0.924 | locus YER155C, strain BEM2, active compounds read low 1.07 | locus YER167W, strain BCK2, active compounds read low 1.01 | locus YFR010W, strain ubp6, active compounds read low 0.973 | locus YGL078C, strain dbp3, active compounds read low 1.03 | locus YGL086W, strain mad1, active compounds read low 1.03 | locus YGL167C, strain pmr1, active compounds read low 0.977 | locus YGL173C, strain kem1, active compounds read low 0.976 | locus YGL227W, strain vid30, active compounds read low 0.99 | locus YGL240W, strain doc1, active compounds read low 0.896 | locus YGL248W, strain PDE1, active compounds read low 0.97 | locus YGL253W, strain hxk2, active compounds read low 0.922 | locus YGR078C, strain PAC10, active compounds read low 0.91 | locus YGR135W, strain pre9, active compounds read low 1.01 | locus YGR252W, strain gcn5, active compounds read low 0.77 | locus YHR013C, strain ard1, active compounds read low 0.966 | locus YHR027C, strain rpn1, active compounds read low 1.02 | locus YHR079C, strain IRE1 (second series), active compounds read low 1.03 | locus YHR094C, strain hxt1, active compounds read low 1.03 | locus YHR129C, strain ARP1, active compounds read low 1 | locus YHR142W, strain chs7, active compounds read low 0.919 | locus YHR200W, strain rpn10, active compounds read low 1.01 | locus YIL066C, strain RNR3, active compounds read low 0.887 | locus YIL073C, strain SPO22, active compounds read low 0.99 | locus YIL125W, strain kgd1, active compounds read low 1.03 | locus YIR030C, strain dcg1, active compounds read low 1.04 | locus YJL092W, strain hpr5, active compounds read low 1 | locus YJL095W, strain BCK1 (second series), active compounds read low 1 | locus YJL095W, strain BCK1, active compounds read low 0.904 | locus YJL115W, strain asf1, active compounds read low 0.985 | locus YJL129C, strain trk1, active compounds read low 0.949 | locus YJL134W, strain LCB3, active compounds read low 1.04 | locus YJL154C, strain vps35, active compounds read low 1.01 | locus YJL164C, strain tpk1, active compounds read low 0.983 | locus YJL166W, strain qcr8, active compounds read low 0.917 | locus YJL168C, strain set2, active compounds read low 1.03 | locus YJL187C, strain SWE1 (second series), active compounds read low 0.958 | locus YJL187C, strain SWE1, active compounds read low 0.999 | locus YKL068W, active compounds read low 1.02 | locus YKL085W, strain MDH1 (second series), active compounds read low 1.05 | locus YKL085W, strain MDH1, active compounds read low 1.05 | locus YKL160W, strain elf1, active compounds read low 0.972 | locus YKL190W, strain CNB1, active compounds read low 1.03 | locus YKR001C, strain vps1, active compounds read low 1.01 | locus YKR026C, strain gcn3, active compounds read low 0.996 | locus YKR091W, strain srl3, active compounds read low 0.995 | locus YLL001W, strain dnm1, active compounds read low 1 | locus YLL026W, active compounds read low 0.997 | locus YLL041C, strain sdh2, active compounds read low 0.992 | locus YLR027C, strain aat2, active compounds read low 0.973 | locus YLR039C, strain RIC1, active compounds read low 1.06 | locus YLR058C, strain SHM2, active compounds read low 0.987 | locus YLR102C, strain apc9, active compounds read low 1.03 | locus YLR221C, strain rsa3, active compounds read low 0.936 | locus YLR258W, strain gsy2, active compounds read low 0.983 | locus YLR262C, strain YPT6 (second series), active compounds read low 0.979 | locus YLR262C, strain YPT6, active compounds read low 1.06 | locus YLR268W, strain sec22, active compounds read low 0.94 | locus YLR342W, strain FKS1, active compounds read low 0.923 | locus YLR357W, strain rsc2, active compounds read low 0.947 | locus YLR370C, strain arc18, active compounds read low 0.988 | locus YLR371W, strain rom2, active compounds read low 1.03 | locus YLR384C, strain iki3, active compounds read low 0.991 | locus YML016C, strain PPZ1, active compounds read low 1.03 | locus YML032C, strain rad52, active compounds read low 0.956 | locus YML120C, strain ndi1, active compounds read low 0.995 | locus YML124C, strain tub3, active compounds read low 1.04 | locus YMR058W, strain fet3, active compounds read low 0.978 | locus YMR078C, strain ctf18, active compounds read low 1.02 | locus YMR125W, strain sto1, active compounds read low 1.01 | locus YMR129W, active compounds read low 0.996 | locus YMR205C, strain PFK2, active compounds read low 0.95 | locus YMR223W, strain ubp8, active compounds read low 0.987 | locus YMR231W, strain pep5, active compounds read low 0.949 | locus YMR307W, strain GAS1, active compounds read low 0.775 | locus YNL067W, strain RPL9B, active compounds read low 0.999 | locus YNL153C, strain GIM3, active compounds read low 0.97 | locus YNL209W, strain ssb2, active compounds read low 0.995 | locus YNL248C, strain rpa49, active compounds read low 0.973 | locus YNL250W, strain rad50, active compounds read low 1.04 | locus YNL271C, strain bni1, active compounds read low 1.02 | locus YNL298W, strain CLA4, active compounds read low 0.973 | locus YNL307C, strain MCK1, active compounds read low 0.942 | locus YNL322C, strain KRE1 (second series), active compounds read low 0.975 | locus YNL322C, strain KRE1, active compounds read low 1.04 | locus YNR049C, strain mso1, active compounds read low 0.982 | locus YNR052C, strain pop2, active compounds read low 1.01 | locus YOL006C, strain TOP1, active compounds read low 0.88 | locus YOL012C, strain htz1 0.776 | locus YOL147C, strain pex11, active compounds read low 0.999 | locus YOR001W, strain rrp6, active compounds read low 0.97 | locus YOR061W, strain CKA2, active compounds read low 1.01 | locus YOR069W, strain VPS5, active compounds read low 1.03 | locus YOR070C, strain gyp1, active compounds read low 0.997 | locus YOR080W, strain dia2, active compounds read low 0.979 | locus YOR083W, strain WHI5, active compounds read low 0.972 | locus YOR106W, strain vam3, active compounds read low 0.961 | locus YOR136W, strain idh2, active compounds read low 1.01 | locus YOR144C, strain elg1, active compounds read low 1.01 | locus YOR265W, strain rbl2, active compounds read low 0.991 | locus YOR270C, strain vph1, active compounds read low 0.821 | locus YOR290C, strain snf2, active compounds read low 0.942 | locus YOR316C, strain cot1, active compounds read low 1.03 | locus YPL051W, strain arl3, active compounds read low 0.94 | locus YPL078C, strain atp4, active compounds read low 1 | locus YPL106C, strain sse1, active compounds read low 1.08 | locus YPL240C, strain hsp82, active compounds read low 0.991 | locus YPR119W, strain clb2, active compounds read low 1.04 | locus YPR141C, strain kar3, active compounds read low 1.04 | locus YPR163C, strain tif3, active compounds read low 0.965 | locus YPR167C, strain met16, active compounds read low 1.03 | strain wtn01, active compounds read low 0.956
active: locus YLR320W, strain mms22, active compounds read low 0.877 | locus YLR418C, strain cdc73, active compounds read low 0.79 | locus YNL071W, strain lat1, active compounds read low 0.906 | locus YNL233W, strain BNI4, active compounds read low 0.867 | locus YOR184W, strain ser1, active compounds read low 0.868
